Values joined by “and” are separate entries in the source; they are usually repeats but may differ in a detail not shown here. Equal entries are not always repeated. In all, about 5,500 compounds went through this assay and about 2,000 (36%) were called active. Not shown: some 18% with an inconclusive outcome. Cut-off read from the data, not from the text of the source: active = normalized growth mostly below about 0.91 (no sharp cut-off); inconclusive = no clear call, values can overlap the other calls; inactive = mostly above about 0.92. The list shows a part of the results.
Assay: chemical genetic growth profiling, strain panel (AID 1159580);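 note: tested at 20 µM; growth read once vehicle control cultures reached saturation at 30 °C; 1 = growth at the plate median or of vehicle wells; lower values mean less growth of the strain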
Conditions: S. cerevisiae deletion strains, growth OD

Measured: normalized growth

CC(C)/C(O)=C1/C(=O)O[C@@H](c2ccoc2)[C@]2(C)C(O)[C@@H](O)[C@@]34OC5(C)OC67CC(C)(C(O)[C@]6(O)[C@@H](O)[C@]3(O5)C12)[C@H](CC(=O)O)[C@]74C (stereo partly drawn)
inactive: locus YAL021C, strain ccr4, hits give low values 0.945 | locus YAL026C, strain drs2, hits give low values 1.01 | locus YAL030W, strain snc1, hits give low values 0.979 | locus YBL061C, strain skt5, hits give low values 1.01 | locus YBR009C, strain hhf1, hits give low values 0.993 | locus YBR021W, strain FUR4, hits give low values 0.991 | locus YBR023C, strain chs3, hits give low values 0.992 | locus YBR171W, strain sec66, hits give low values 1.01 | locus YBR229C, strain ROT2, hits give low values 1 | locus YBR231C, strain swc5, hits give low values 1.03 | locus YBR279W, strain paf1, hits give low values 0.997 | locus YCL011C, strain gbp2, hits give low values 0.975 | locus YCL016C, strain dcc1, hits give low values 0.982 | locus YCL029C, strain bik1, hits give low values 0.997 | locus YCL061C, strain MRC1, hits give low values 0.998 | locus YCL069W, strain vba3, hits give low values 0.981 | locus YCR088W, strain abp1, hits give low values 0.994 | locus YDL005C, strain med2, hits give low values 0.985 | locus YDL035C, strain GPR1, hits give low values 0.993 | locus YDL040C, strain nat1, hits give low values 0.995 | locus YDL074C, strain BRE1, hits give low values 1 | locus YDL101C, strain DUN1, hits give low values 1.01 | locus YDL185W, strain tfp1, hits give low values 1.02 | locus YDL192W, strain arf1, hits give low values 1.01 | locus YDR001C, strain nth1, hits give low values 0.974 | locus YDR069C, strain doa4, hits give low values 1.02 | locus YDR101C, strain arx1, hits give low values 0.986 | locus YDR137W, strain rgp1, hits give low values 0.992 | locus YDR150W, strain NUM1, hits give low values 0.965 | locus YDR159W, strain sac3, hits give low values 1.06 | locus YDR162C, strain NBP2, hits give low values 1.01 | locus YDR195W, strain ref2 0.974 | locus YDR297W, strain sur2, hits give low values 1.01 | locus YDR318W, strain mcm21, hits give low values 1.01 | locus YDR334W, strain swr1, hits give low values 0.988 | locus YDR335W, strain msn5, hits give low values 0.987 | locus YDR388W, hits give low values 1 | locus YDR392W, strain spt3, hits give low values 0.933 | locus YDR502C, strain sam2, hits give low values 1.01 | locus YEL003W, strain gim4, hits give low values 1.01 | locus YEL037C, strain rad23, hits give low values 0.99 | locus YEL061C, strain CIN8 (second series), hits give low values 0.985 | locus YER015W, strain faa2, hits give low values 1.01 | locus YER016W, strain bim1, hits give low values 0.998 | locus YER110C, hits give low values 1.01 | locus YER111C, strain swi4, hits give low values 0.981 | locus YER155C, strain BEM2 (second series), hits give low values 1.04 | locus YER155C, strain BEM2, hits give low values 1 | locus YER167W, strain BCK2, hits give low values 0.996 | locus YFR010W, strain ubp6, hits give low values 1.01 | locus YGL078C, strain dbp3, hits give low values 1.02 | locus YGL086W, strain mad1, hits give low values 1 | locus YGL167C, strain pmr1, hits give low values 0.993 | locus YGL173C, strain kem1, hits give low values 1.02 | locus YGL227W, strain vid30, hits give low values 0.993 | locus YGL240W, strain doc1, hits give low values 1.02 | locus YGL248W, strain PDE1, hits give low values 0.997 | locus YGL253W, strain hxk2, hits give low values 1.01 | locus YGR135W, strain pre9, hits give low values 1.02 | locus YGR229C, strain SMI1, hits give low values 0.991 | locus YGR252W, strain gcn5, hits give low values 0.988 | locus YHR013C, strain ard1, hits give low values 0.976 | locus YHR027C, strain rpn1, hits give low values 0.994 | locus YHR030C, strain SLT2, hits give low values 0.951 | locus YHR079C, strain IRE1 (second series), hits give low values 1.01 | locus YHR079C, strain IRE1, hits give low values 0.984 | locus YHR094C, strain hxt1, hits give low values 1.01 | locus YHR129C, strain ARP1, hits give low values 0.999 | locus YHR142W, strain chs7, hits give low values 0.945 | locus YHR200W, strain rpn10, hits give low values 1.01 | locus YIL066C, strain RNR3, hits give low values 0.991 | locus YIL073C, strain SPO22, hits give low values 1.06 | locus YIL125W, strain kgd1, hits give low values 1 | locus YIR030C, strain dcg1, hits give low values 1.01 | locus YJL092W, strain hpr5, hits give low values 0.989 | locus YJL095W, strain BCK1 (second series), hits give low values 1 | locus YJL095W, strain BCK1, hits give low values 1.03 and 0.971 | locus YJL115W, strain asf1, hits give low values 0.977 | locus YJL129C, strain trk1, hits give low values 0.997 | locus YJL134W, strain LCB3, hits give low values 0.993 | locus YJL154C, strain vps35, hits give low values 0.98 | locus YJL164C, strain tpk1, hits give low values 0.958 | locus YJL166W, strain qcr8, hits give low values 1 | locus YJL168C, strain set2, hits give low values 1.01 | locus YJL187C, strain SWE1 (second series), hits give low values 1.01 | locus YJR066W, strain TOR1, hits give low values 0.926 | locus YJR075W, strain HOC1, hits give low values 1 | locus YKL009W, strain mrt4, hits give low values 1.02 | locus YKL068W, hits give low values 0.999 | locus YKL085W, strain MDH1 (second series), hits give low values 1.01 | locus YKL085W, strain MDH1, hits give low values 1.01 | locus YKL160W, strain elf1, hits give low values 0.962 | locus YKL190W, strain CNB1, hits give low values 0.986 | locus YKR001C, strain vps1, hits give low values 1.01 | locus YKR026C, strain gcn3, hits give low values 0.994 | locus YKR091W, strain srl3, hits give low values 0.991 | locus YLL001W, strain dnm1, hits give low values 0.973 | locus YLL026W, hits give low values 0.992 | locus YLL041C, strain sdh2, hits give low values 0.985 | locus YLR027C, strain aat2, hits give low values 0.999 | locus YLR039C, strain RIC1, hits give low values 1.06 | locus YLR058C, strain SHM2, hits give low values 1.01 | locus YLR102C, strain apc9, hits give low values 0.998 | locus YLR113W, strain HOG1, hits give low values 0.997 | locus YLR221C, strain rsa3, hits give low values 1.05 | locus YLR258W, strain gsy2, hits give low values 0.998 | locus YLR262C, strain YPT6 (second series), hits give low values 0.979 | locus YLR262C, strain YPT6, hits give low values 1.1 | locus YLR268W, strain sec22, hits give low values 0.999 | locus YLR320W, strain mms22, hits give low values 1.04 | locus YLR330W, strain CHS5, hits give low values 1 | locus YLR342W, strain FKS1 (second series), hits give low values 0.985 | locus YLR342W, strain FKS1, hits give low values 0.995 | locus YLR357W, strain rsc2, hits give low values 1.01 | locus YLR370C, strain arc18, hits give low values 0.977 | locus YLR371W, strain rom2, hits give low values 1.01 | locus YLR384C, strain iki3, hits give low values 0.997 | locus YLR418C, strain cdc73, hits give low values 1.03 | locus YML016C, strain PPZ1, hits give low values 1.01 | locus YML032C, strain rad52, hits give low values 1.01 | locus YML120C, strain ndi1, hits give low values 0.973 | locus YML124C, strain tub3, hits give low values 1.02 | locus YMR058W, strain fet3, hits give low values 1 | locus YMR078C, strain ctf18, hits give low values 1.02 | locus YMR125W, strain sto1, hits give low values 0.951 | locus YMR129W, hits give low values 0.989 | locus YMR205C, strain PFK2, hits give low values 0.978 | locus YMR223W, strain ubp8, hits give low values 1.01 | locus YMR231W, strain pep5, hits give low values 1 | locus YMR263W, strain SAP30, hits give low values 1.01 | locus YMR307W, strain GAS1, hits give low values 0.982 | locus YNL067W, strain RPL9B, hits give low values 1.03 | locus YNL071W, strain lat1, hits give low values 0.987 | locus YNL128W, strain TEP1, hits give low values 1 | locus YNL183C, strain NPR1, hits give low values 0.939 | locus YNL209W, strain ssb2, hits give low values 0.988 | locus YNL233W, strain BNI4, hits give low values 0.981 | locus YNL248C, strain rpa49, hits give low values 1.03 | locus YNL250W, strain rad50, hits give low values 1.01 | locus YNL271C, strain bni1, hits give low values 1.01 | locus YNL298W, strain CLA4, hits give low values 1.01 | locus YNL307C, strain MCK1, hits give low values 1 | locus YNL322C, strain KRE1 (second series), hits give low values 1.02 | locus YNR049C, strain mso1, hits give low values 0.974 | locus YNR052C, strain pop2, hits give low values 1.02 | locus YOL012C, strain htz1 0.728 | locus YOL147C, strain pex11, hits give low values 1.01 | locus YOR001W, strain rrp6, hits give low values 1.04 | locus YOR061W, strain CKA2, hits give low values 1 | locus YOR069W, strain VPS5, hits give low values 0.998 | locus YOR070C, strain gyp1, hits give low values 0.996 | locus YOR080W, strain dia2, hits give low values 1 | locus YOR083W, strain WHI5, hits give low values 0.954 | locus YOR106W, strain vam3, hits give low values 0.938 | locus YOR136W, strain idh2, hits give low values 1.02 | locus YOR144C, strain elg1, hits give low values 1.01 | locus YOR184W, strain ser1, hits give low values 1 | locus YOR231W, strain MKK1, hits give low values 0.991 | locus YOR265W, strain rbl2, hits give low values 0.989 | locus YOR270C, strain vph1, hits give low values 0.966 | locus YOR290C, strain snf2, hits give low values 0.907 | locus YOR316C, strain cot1, hits give low values 1.01 | locus YPL051W, strain arl3, hits give low values 1.01 | locus YPL055C, strain LGE1, hits give low values 0.993 | locus YPL078C, strain atp4, hits give low values 0.953 | locus YPL106C, strain sse1, hits give low values 0.976 | locus YPL240C, strain hsp82, hits give low values 1 | locus YPL256C, strain CLN2, hits give low values 0.946 | locus YPR119W, strain clb2, hits give low values 1.01 | locus YPR141C, strain kar3, hits give low values 1.02 | locus YPR163C, strain tif3, hits give low values 1.01 | locus YPR167C, strain met16, hits give low values 1.01 | strain wtn01, hits give low values 1
